Experimental findings from PubChem BioAssay (EPA / NIEHS) are described below.

The source made the active and inactive calls. The calls were made as follows: active = hit-call score of the fitted dose curve at least 0.9, where 1 is the maximum; inactive = score below 0.9.

Read-out in this experiment: Bcl-2 (BAD) gene, BAD (gene 572)
Kind of experiment: LTEA_HepaRG_BAD: Life Technologies and Expression Analysis (LTEA) Assay for Bcl-2 (BAD) gene using HepaRG (AID 2283469). The following applies: mRNA level, 48 h; actives raise or lower the signal. On the procedure: LTEA_HepaRG is a cell based, multiplexed-readout assay that uses HepaRG, a human liver cell line, with measurements taken at 48 hours after chemical dosing on a 96-well plate.LTEA_HepaRG_BAD is one of 102 assay component(s) measured in the LTEA HepaRG cell culture assay. It is a marker of Cell proliferation, survival, death.Data from the assay component LTEA_HepaRG_BAD was analyzed into 1 endpoint. This assay endpoint, LTEA_HepaRG_BAD, was analyzed with bidirectional fitting relative to DMSO as the negative control and baseline of activity. Using a type of inducible reporter, measures of mRNA induction for gain or loss-of-signal activity can be used to understand regulation of transcription factor activity. To generalize the intended target to other relatable targets, this assay endpoint is annotated to the cell cycle intended target family, where the subfamily is Cell proliferation, survival, death.
A total of 1060 chemcials from the ToxCast library were tested in eight-point concentration-response experiments. Cell culture and cytotoxicity assays were conducted at Thermo Fisher Scientific's Custom Services facility (Madison, WI). A single lot of human HepaRG cells (Thermo Fisher Scientific, Frederick, MD) was used for the cell culture experiments. 96-well format collagen type I coated plates of human HepaRG cells were prepared using established methods. Briefly, cryopreserved HepaRG cells were thawed, plated at a density of approximately 100,000 cells/well in HepaRG Thaw, Plate, and General Purpose media (HPRG770, Thermo Fisher Scientific), and incubated for 48 hours. 0.5% DMSO was selected as vehicle control to balance the requisite need of DMSO in HepaRG cultures to maintain differentiation (for example, baseline metabolism, proportions of hepatocytes vs. cholangiocytes), while enabling further hepatic receptor pathway activation (for example, PXR and CAR) in response to chemical exposure. 48 hours after plating, the culture medium was replaced with HepaRG Serum-Free Incudtion Media. Cells were exposed to each test chemical in duplicate and maintained in CO2 incubators for another 48 hours. Chemical plates were thawed to room temperature and 200x concentrations of treatment groups were prepared. 8-point conentration-reponse curves were made with the highest exposure at 100 uM, followed by half-log dilutions, all in 0.5% DMSO. Each test plate contained variouse controls, induction positive controls (1mM phenobarbital), cytotoxicity positive controls ([…] aflatoxin B1), vehicle controls (0.5% DMSO), and total lysis controls (0.5% DMSO). Cell morphology images were taken using an Essen IncuCyte FLR automated microscope, with six 96-well plates imaged in about 24 minutes. Images were captured and exported and JPEG files. Spent culture media was transfered to black-well plates for the LDH assay, and remaining media was sorted at -80 C for later use. Cells were treated with RLT buffer and frozen until shipped for gene expression analysis. Total RNA was isolated from the cell suspension in 75 uL of Buffer RLT (Qiagen, Germantown, MD 20874) by Quintiles/Expression Analysis (Durham, NC) using a custom isolation procedure. Total RNA from each plate well was transferred to a preamplification plate. Fluidigm's 96.96 Dynamic ArrayTM (Fluidigm, Amsterdam, the Netherlands) technology was used for gene expression analyses by quantitative reverse transcription polymerase chain reaction (qRT-PCR, performed by Quintiles/Expression Analysis, Durham, NC)89. Standard TaqManTM Assays (Applied Biosystems/ThermoFisher Scientific, Foster City, CA) were used to assess the expression of 93 genes selected based on their selectivity and sensitivity to important hepatic receptors known to be modulated by environmental chemicals; importance in human hepatocyte functionality; and hepatotoxicity. […]
On to `OCCOCCOCCO`, for which the compound was called inactive. The same measure, in the same setting: the same measure for `OC(Cn1cncn1)(Cn1cncn1)c1ccc(F)cc1F`: “inactive”; for `O=C(O)c1ccc2c(c1)nc(C(=O)NC1CCN(C3CC3)CC1)n2Cc1cc(-c2ccc(Cl)s2)on1`: “inactive”.

Regarding `OCCNCCO`, the outcome was inactive. As for `CC(C)CC(C)O` (stereo not given), the outcome was inactive.

For the compound `O=C(O)c1cccc(C[C@@H]2COc3ccc(OCc4nc5cc(F)ccc5s4)cc3[C@@H]2O)c1`, the call was inactive. For the compound `CCCCOC(=O)c1ccccc1`, the call was inactive. On the same count and under the same terms, as for `COc1cc(C(C)C)c2c(c1)S(=O)(=O)N(COc1cc(=O)n3cccc(OCCN4CCCCC4)c3n1)C2=O`, the entry is “inactive”; as for `CC(C)C(=O)Nc1ccc([N+](=O)[O-])c(C(F)(F)F)c1`, “inactive”; as for `OC[C@H]1O[C@@](CO)(O[C@H]2O[C@H](CO)[C@@H](O)[C@H](O)[C@H]2O)[C@@H](O)[C@@H]1O`, “inactive”. Take `c1ccc2ncccc2c1`: the call was inactive. Regarding `CCCCCCCC1CCC(=O)O1` (stereo not given), the compound was classed as inactive.

Turning to `Cc1nccn1-c1ccc(Sc2cccc(C3(C(N)=O)CCOCC3)c2)cc1`, the compound was classed as inactive.

`CCCCCCCCCC`: the compound was classed as inactive. `CCn1nc(C)c2c1C(=O)NCC(c1ccc(O)cc1)=N2`: the result was inactive. On to `CCCCC(CC)C(=O)OCCOCCOCCOC(=O)C(CC)CCCC` (stereo not given), for which the outcome was inactive. Consider `NC(=O)NN=Cc1ccc([N+](=O)[O-])o1`, for which the AC50 was 381 nM (active). As to `CCCC(CCC)C(=O)O`, the result was inactive. Regarding `OCc1ccccc1`, the result was inactive. Consider `CCCCCCCCN(C)C`, for which the outcome was inactive.

Regarding `CNC(C)=O`, the result was inactive. Regarding `O=C(O)c1cccc(C(=O)O)c1`, the call was inactive. In the case of `C=CN1CCCC1=O`, the compound was classed as inactive. For `C=CCc1cc(S(=O)(=O)c2ccc(O)c(CC=C)c2)ccc1O`, the compound was classed as inactive.

As to `NC(=O)N1c2ccccc2C=Cc2ccccc21`, the compound was called inactive. For the compound `NNC(=O)c1ccncc1`, the call was inactive. For `Cc1ncc([C@@H](CCCCCCc2ccc3c(n2)NCCC3)CC(=O)O)cn1`, the call was inactive. Same read-out and setting: the same measure for `O=S(=O)(O)c1ccc(N=Nc2c(O)ccc3cc(S(=O)(=O)O)ccc23)cc1`: “inactive”; for `CCCOc1ccc(S(=O)(=O)N2CCN(CC)CC2)cc1-c1nc2c(CC)n(Cc3ccccn3)nc2c(=O)[nH]1`: “inactive”; for `C[C@@H](Oc1ccc(CNC(=O)c2cccnc2Oc2ccc3c(c2)OCO3)c(F)c1)C(=O)O`: “inactive”. Take `CCCCCCOC(=O)CC(CC(=O)OCCCCCC)(OC(=O)CCC)C(=O)OCCCCCC`: the outcome was inactive. For the compound `O=C1CN(N=Cc2ccc([N+](=O)[O-])o2)C(=O)N1`, the result was inactive. On the same count and under the same terms, as for `Cc1nc(-c2ccccn2)ncc1C(=O)Nn1cc(C)c2cc(F)ccc21`, the entry is “inactive”. Consider `COCc1nnc(-c2ccc[n+]([O-])c2)n1-c1c(Cl)c(Cl)cc2[nH]c(=O)c(=O)[nH]c12`, for which the result was inactive. In the case of `COS(C)(=O)=O`, the outcome was inactive. `O=C(NO)C1(NS(=O)(=O)c2ccc(Oc3ccc(F)cc3)cc2)CCOCC1`: the call was inactive. With `CCCCCCCCCCCCCCCCOS(=O)(=O)O`, the result was inactive.

Take `C[C@]12C=CC(=O)C=C1CC[C@H]1[C@@H]3C[C@@H](O)[C@](O)(C(=O)CO)[C@@]3(C)C[C@H](O)[C@@]12F`: the result was inactive. For the compound `CC(=O)c1ccccc1`, the result was inactive. On to `OC(CCl)CCl`, for which the call was inactive.

In general, AC50 refers to the concentration at which the activity in the assay is half-maximal.
